# Sampled rows, rich in hits. Any-hit rate of the full collection: about 19%.
# IL1B secr inh – inhibitors of inflammasome signaling (IL-1 beta secretion); THP-1 LPS/ATP IL-1B secretion, AlphaLISA, 16 h; active compounds read low; activity change, % at 57.5 µM; actives 4.7% (n = 360,000); AID 743279; in the data active means activity change below about -50%; inconclusive means mostly about -30% to -49%
#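 Secreted IL-1B measured by AlphaLISA bead assay after 16 h compound exposure of THP-1 cells; compounds (final up to 57.5 uM) added 1 h before LPS (250 ng/mL) and ATP (1.25 mM) stimulation; lower signal means less secretion.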
# HT1080 IDH1KD tx – kills HT-1080 cells with IDH1 knockdown | Potency, µM (top dose mostly 46.1 µM), usual class: cytotoxic | HT-1080 IDH1 knockdown viability, ATP luminescence, 48 h | AID 686971 | actives 2% (n = 360,000)
#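 Viability of IDH1-knockdown HT-1080 fibrosarcoma cells was assessed by CellTiter-Glo after 48 h at 37 °C with titrated compound; concentration-effect curves were classified by fit quality and response size.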
# DT40 TDP1 no CPT – qHTS for Inhibitors of human tyrosyl-DNA phosphodiesterase 1 (TDP1): qHTS in cells in absence of CPT; DT40 Tdp1-/- hTDP1 cells, no CPT, ATP luminescence, 48 h; Potency, µM (titrated, usually from 46.2 µM), most hits filed as inhibitors; actives 15% (n = 420,000); further: nearly all actives have a fitted effect of over 55% in size
#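 Seeded 400 DT40-hTDP1 cells/well (vehicle DMSO, no 20 nM CPT); pinned compounds; ≥48 hr at 37 °C; CellTiter-Glo luminescence as viability measure.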
# TDP1 cell CPT – growth inhibition of DT40 Tdp1-/-;hTDP1 cells with camptothecin (screen for TDP1 inhibitors); Potency, µM (doses to about 46.2 µM), actives largely listed as inhibitors; actives 12% (n = 420,000); chicken DT40 Tdp1-/-;hTDP1 cells + 20 nM CPT, ATP luminescence, 48 h; AID 686979; further: nearly all actives have a fitted effect of over 55% in size
#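 Cell growth measured by CellTiter-Glo luminescence after a minimum 48 h, 37 C compound exposure with 20 nM CPT in Tdp1-knockout DT40 cells stably expressing hTDP1, seeded 400/well; qHTS titration format.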
# ELG1 DNA repair – ELG1-dependent DNA repair inhibition; HEK293T ELG1-luciferase reporter, luminescence, 16 h; DNA damage induced by 5-fluorouridine; actives 2.3% (n = 330,000); Potency, µM (doses to about 46.1 µM), hits mostly inhibitors; AID 504467; further: nearly all actives have a fitted effect of over 55% in size
#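 In this reporter screen, reduction of luminescence relative to DMSO vehicle indicated activity. Compounds and 5-fluorouridine were added together to 2,000 cells per well, incubated for 16 hr at 37 °C, then developed with ONE-Glo.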
# HT1080NT lethal – kills 2HG-producing HT-1080-NT fibrosarcoma cells; Potency, µM (highest dose often 46.1 µM), usual class: cytotoxic; actives 1.6% (n = 360,000); HT-1080-NT fibrosarcoma viability, CellTiter-Glo ATP luminescence, 48 h;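 further: NT is the 2HG producing partner of a matched IDH1 knockdown line; nearly all actives have a fitted effect of over 55% in size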
#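 Toxicity toward the 2HG-producing NT line was scored as %Activity, normalised to DMSO and no-cell wells, from CellTiter-Glo luminescence after 48 hours' treatment.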
# Numbers stand for hits; 0 = inactive; ? = inconclusive; - = no result shown; [ ] = dose if it differs, or a comment. Unless noted, the call rests on the fitted dose curve; in most records, active means well fitted curve in the direction sought with a large enough effect; inconclusive means small, poorly fitted or top-dose-only effect, or another doubt; inactive means no such curve, though single readings can be large; an effect the other way counts as inactive or inconclusive.
SMILES,IL1B secr inh,HT1080 IDH1KD tx,DT40 TDP1 no CPT,TDP1 cell CPT,ELG1 DNA repair,HT1080NT lethal
CC1CCc2onc(C(=O)NCc3ccco3)c2C1 (stereo not given),0,13µM,?,?,0,18.4µM
CCc1nc2c(OCc3cc(Cl)cc(Cl)c3)cccn2c1N(C)C(=O)c1ccc(C)cc1,-57,?,?,16µM,-,?
Cc1ccc(C(=O)OCC(=O)N(C)C2CCS(=O)(=O)C2)cc1S(=O)(=O)N1CCCCC1 (stereo not given),0,0,0,0,0,0
CCN(CC)C(=O)Cn1c(=O)cc(C)c2c(C)nn(C)c21,-,-,0,0,-,-
O=C(Cn1ncc2c3ccccc3n(Cc3ccc(F)cc3)c2c1=O)NCCCN1CCCCC1,-,-,0,0,-,-
Cc1ccc(Nc2ncc(C(=O)NCCCN3CCN(C)CC3)c3ccccc23)cc1Cl,-78,26µM,?,?,0,16µM
Cc1cc(C(=O)COC(=O)CC2Sc3ccccc3NC2=O)c(C)n1-c1ccc2c(c1)OCO2 (stereo not given),0,0,?,?,0,0
COC(=O)[C@]1(C)N[C@H](CN(C)S(=O)(=O)c2ccc(C)cc2)[C@@H]2C(=O)N(Cc3ccccc3)C(=O)[C@@H]21,0,0,0,0,0,0
O=C(Nc1ccccc1)Nc1nnc([C@H]2C[C@H](O)[C@@H](CO)O2)s1,0,0,0,0,-,0
CCCCC#Cc1cncc(C(=O)N/N=C/c2cccc(OC)c2)c1,0,0,0,0,?,0
O=C1c2ccccc2NC(c2ccccc2OCc2ccccc2)N1Cc1ccco1 (stereo not given),-,-,10µM,11µM,-,-
Cc1cc(Cl)c(S(=O)(=O)N2CCSCC2)cc1OCC(=O)NC1CCCCC1,-53.6,0,18.4µM,16.4µM,9.2µM,?
N#C/C(=C\c1cccs1)C(=O)Nc1nccs1,0,0,2.9µM,?,?,0
Cc1cccc(S(=O)(=O)NC(=O)C2(C)CCN2C(=O)Cc2cccs2)c1 (stereo not given),0,0,?,0,-,0
Cc1c(Cc2ccccc2)sc(/N=C/c2ccc3ccccc3c2)c1C(N)=O,0,2.9µM,0.82µM,0.73µM,?,2.9µM
O=C(Nc1cccn(Cc2c(Cl)cccc2Cl)c1=O)C1CC1,?,0,?,?,?,0
CN(C)c1nc(-c2cn(CCC#N)c3ccccc23)cs1,0,25.9µM,?,?,0,?
COc1cccc(CSCC(=O)NCCc2ccccc2)c1OC,0,0,0,?,0,0
Cc1ccc(NCc2nnc(SCc3ccc(C#N)cc3)n2Cc2ccco2)c(C)c1,0,0,23µM,?,0,0
CC(C)(C)c1cnnn1-c1ccc(NC(=O)c2ccc3c(c2)OCO3)cc1,0,0,21µM,?,?,0
Cc1csc2c(N3CCN(C(=S)Nc4ccc(C(F)(F)F)cc4)CC3)ncnc12,0,0,?,?,?,0
CC(=O)N1CCc2c(sc3c2c(=O)n(-c2ccc(F)cc2)c(=O)n3Cc2cc(C)ccc2C)C1,-,-,0,0,-,-
CC(=O)c1ccc(NC(=S)NC(C)c2ccc(Cl)cc2Cl)cc1 (stereo not given),-73,?,29µM,?,0,?
COC(=O)/C(C#N)=C\c1c(OC)[nH]c2ccccc12,0,0,9.2µM,?,?,0
CCN1C(=S)SC(=O)C1=C1C=C(C)OC(C)=C1,0,0,?,0,?,0
SMILES,IL1B secr inh,HT1080 IDH1KD tx,DT40 TDP1 no CPT,TDP1 cell CPT,ELG1 DNA repair,HT1080NT lethal
Cc1ccc(C(C)C)c(OCC(=O)NC2CCN(C)CC2)c1,0,0,0,0,0,0
CC(C)(C)c1cnnn1-c1ccc(NC(=O)c2ccc(Br)o2)cc1,0,0,0,0,0,0[9.24 µM]
Cc1ccc2c(c1)C(=O)C(=O)N2Cc1ccccc1,0,0,1.03µM,1.16µM,0,0
CN(C)CCCOc1ccc(-c2cc3nc(NCc4cccnc4)n(C)c(=O)c3s2)cn1,0,0,18µM,?,-,?
O=C(O)CSCC(=O)N1CCN(c2ncnc3scc(-c4ccccc4)c23)CC1,0,0,0,0,0,0
COc1cc(C(=O)Nc2ccc(Cl)c(-c3nc4ncccc4o3)c2)cc(OC)c1OC,-,-,16µM,21µM,-,-
Cc1ccc(Cl)cc1NC(=O)C1CCN(c2nc3ccccc3n3cccc23)CC1,-,-,16.4µM,?,-,-
CCCCCn1c(CN2CCN(c3cccc(Cl)c3)CC2)nc2c1c(=O)n(C)c(=O)n2C,0,0,21µM,16µM,?,0

# Screening results: PubChem BioAssay, National Center for Advancing Translational Sciences (NCATS)
